# Bioassay records: PubChem BioAssay, several laboratories
# CR mimetic SO: yeast age-related superoxide inhibition as caloric restriction mimetic; S. cerevisiae aged cells, superoxide DHE fluorescence; stronger effect = lower value; superoxide response (% of plate mean), % at 10 µM; 330,000 tested, 0.18% active; AID 2690;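 active = superoxide response under a set limit, about three screen SD below normal, cut at about 65% in these data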;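 note: yeast aged for seven days with compound at 30 °C before DHE staining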
# HTR5A ag: activates human HTR5A in OPRM1-OPRD1 agonist counter-screen; P47898; HTR5A agonist assay, luminescence, cell-based; activation, % at 9.3 µM; 340,000 tested, 0.61% active; in the data active = activation mostly above about 9.5%, no sharp cut-off; inactive = mostly below about 7.6%
# PvdQ inh: blocks Pseudomonas aeruginosa PvdQ acylase activity | purified PvdQ acylase, fluorescence plate reader | inhibition, % at 10 µM | AID 488965 | 340,000 tested, 0.063% active; in the data active = inhibition above about 30%, passing the limit was not always enough
# HTR5A inv ctr: inverse agonist of human HTR5A in OPRM1-OPRD1 counter-screen; 340,000 tested, 0.083% active; AID 504634; inhibition, % at 9.3 µM; HTR5A cell line, luminescence, inverse agonism; in the data active = inhibition mostly above about 23%, no sharp cut-off; inactive = mostly below about 18%
# OPRM1-OPRD1 inv: mu-delta opioid heterodimer inverse agonism | P35372+P41143 | cell-based MOR-DOR heterodimer luminescence | inhibition, % at 9.3 µM | 340,000 tested, 0.21% active | AID 504357; in the data active = inhibition above about 22%, passing the limit was not always enough
# MOR-DOR ag: agonists of human mu-delta opioid receptor heterodimerization. P35372+P41143. cells, OPRM1-OPRD1 heterodimerization, luminescence. activation, % at 9.3 µM. 340,000 tested, 0.3% active. AID 504326; in the data active = activation above about 18%
# Numbers stand for hits; . = inactive; / = not tested or not shown. Sampled rows, rich in hits. Any-hit rate of the full collection: about 1.3%.
SMILES,CR mimetic SO,HTR5A ag,PvdQ inh,HTR5A inv ctr,OPRM1-OPRD1 inv,MOR-DOR ag
N#Cc1ccc(COc2cccc3cccnc23)cc1,.,13.7,.,.,.,.
CCOC(=O)c1ccc(N2Cc3ccccc3C2=N)cc1,.,.,58,.,.,.
Cc1ccc(-c2nc(CS(=O)CC(=O)NCCN3CCCCCC3)c(C)o2)cc1 (stereo unspecified),.,.,.,.,.,.
COc1ccc(Cn2c(=S)[nH]c3cc(C(=O)NCc4cccnc4)ccc3c2=O)cc1,.,13,.,.,.,.
Cc1ccc(CNCC(=O)Nc2ccc(C)cc2Br)cc1,.,11.8,.,.,.,.
c1ccc2cc(-c3csnn3)ccc2c1,.,.,34.8,.,.,.
Cc1cc2ccccc2n1CCNC(=O)COc1ccccc1,.,.,.,.,.,31
C/C(=N/NS(=O)(=O)c1ccc(F)cc1)c1ccncc1,.,11.3,.,.,.,.
C/C(=N\NC(=O)Cn1nc(C)c([N+](=O)[O-])c1C)c1ccco1,.,.,.,.,.,.
O=S(=O)(Nc1cccc(-c2nc3cccnc3s2)c1)c1ccc2c(c1)OCCO2,.,12.6,.,.,.,.
CC1=C/C(=C(\c2cc(C)c(O)c(Br)c2)c2ccccc2S(=O)(=O)O)C=C(Br)C1=O,.,.,.,.,28,.
CCN(CCCNC(=O)CNC(=O)c1nn(-c2ccc(OC)c(OC)c2)c(=O)c2ccccc12)c1ccccc1,.,.,.,.,.,.
CCOC(=O)c1ccc2c(c1)N(Cc1ccccc1C)C(=O)c1ccccc1S2=O (stereo unspecified),.,9.5,.,.,.,.
Fc1ccc(-c2csc(=S)[nH]2)cc1,.,.,.,.,.,.
COc1ccc(S(=O)(=O)Cc2ccc(C(=O)N3CC(C)CC(C)C3)o2)cc1 (stereo unspecified),.,13,.,.,.,.
CCCCNC(=S)NNC(=O)CCn1cc(C)cn1,.,.,.,.,.,.
COc1cc(/C=N/N2CCCCC2)cc([N+](=O)[O-])c1O,.,.,.,.,.,.
COc1ccc(NC(=O)c2nc(SC)ncc2Cl)cc1,.,.,.,.,.,.
CC(C)NC(=O)N(C)C[C@H]1Oc2c(NC(=O)Nc3ccccc3)cccc2C(=O)N([C@H](C)CO)C[C@@H]1C,.,.,.,.,.,.
O=C(Nc1ccc(N2CCN(C(=O)c3cccs3)CC2)cc1)c1cccc(F)c1,.,.,.,.,.,.
OCCNCC(O)Cn1ccc2ccccc21 (stereo unspecified),.,.,.,.,.,.
O=C(O)c1cc2nccc(-c3ccco3)n2n1,.,.,39.1,.,.,.
OC(CNCC1COc2ccccc2O1)COc1ccc(Cl)cc1 (stereo unspecified),.,9.6,.,.,.,.
CCCOC(=O)c1ccc(NC(=O)c2cccc(S(=O)(=O)N3CCN(C(C)=O)CC3)c2)cc1,.,.,.,.,.,.
CC(=O)c1cccc(S(=O)(=O)NC2CCSc3ccccc32)c1 (stereo unspecified),.,.,.,.,.,.
SMILES,CR mimetic SO,HTR5A ag,PvdQ inh,HTR5A inv ctr,OPRM1-OPRD1 inv,MOR-DOR ag
CCN(CC(=O)Nc1c(F)cccc1F)C(=O)CCCc1cccs1,.,.,.,.,.,.
O=C(NCC1CCCCC1)c1cc(Br)ccc1Cl,.,.,33.9,.,.,.
CCOC(=O)c1sc(NC(=O)CN2CCN(c3ccc(OC)cc3)CC2)nc1C,.,.,.,.,.,.
CN=C1S/C(=C\c2ccc(Cl)cc2)C(=O)N1C,.,.,.,.,.,.
CCOC(=O)C1=C(O)/C(=C/c2ccc(-c3ccccc3C(=O)O)o2)SC1=Nc1ccc(OC)cc1,/,.,.,.,.,.
S=c1[nH]c(-c2ccccc2)cs1,.,10.2,.,.,.,.
CC(C)CN(C(=O)CSc1nc(N)cc(N)n1)C1CCS(=O)(=O)C1 (stereo unspecified),.,.,.,.,.,.
CCOc1ccccc1N=CC1=C(O)CC(c2ccccc2)CC1=O (stereo unspecified),.,12.6,.,.,.,.
Cc1sc(NC(=O)CCS(=O)(=O)c2ccccc2)c(C#N)c1C,.,.,.,.,.,.
COCCNC(=O)c1cc2nc(-c3ccccc3)cc(C)n2n1,.,.,33.7,.,.,.
Cc1cc(CNC(=O)COc2ccc(F)cc2)c2ccccc2n1,.,11.2,.,.,.,.
CCOC(=O)C1(Cc2cccc(F)c2)CCN(Cc2ccon2)CC1,.,/,.,/,/,/
O=C(c1cccnc1Cl)N1CCOCC1,.,.,.,.,.,.
O=C(NC(=S)Nc1c(Cl)ccc2nsnc12)c1ccccc1F,.,10,.,.,.,.
COc1cc(C(=O)O)cc(NC(=O)c2ccco2)c1OC,.,12.3,.,.,.,.
Cc1ccc2nsnc2c1NC(=S)NC(=O)c1ccco1,.,.,.,.,.,.
Cc1cc(NCCCn2ccnc2)n2nc(-c3ccc(Cl)cc3)cc2n1,.,.,35.5,.,.,.
COC(=O)c1cc(S(=O)(=O)NCC2CCN(CCc3ccc(OC)cc3)CC2)c[nH]1,.,.,.,.,.,.
COc1ccc(-c2nn(-c3ccccc3)cc2C#N)cc1,.,13.8,.,.,.,.
O=C(NC1CCCC(C(F)(F)F)C1)c1ccc([N+](=O)[O-])o1 (stereo unspecified),.,14,.,.,.,.
CC1CCCC(C)N1C(=O)COC(=O)c1nn(C)c(=O)c2ccccc12 (stereo unspecified),.,.,.,.,.,.
CC(=O)Nc1ccc(NC(=O)COC(=O)c2ccc([N+](=O)[O-])o2)cc1,.,13.2,.,.,.,.
O=C1CCC[C@@H]2C[C@@]3(C[C@@H]4CCN1[C@H]24)Nc1cc(Cl)ccc1NC3=NC1CCCCC1,/,.,.,.,.,.
CC(=NNS(=O)(=O)c1ccc([N+](=O)[O-])cc1)c1ccc(C)cc1,/,11.2,.,.,.,.
CCC(C)NCCOCCOc1cc(C)c(Cl)c(C)c1 (stereo unspecified),.,12,.,.,.,.
COc1ccc(NS(=O)(=O)c2cccc(C(=O)NCc3ccccc3CN3CCCC3)c2)cc1,.,12.0,.,.,.,.
CCN(CC)c1ccc(C(=C2C=CC(=[N+](CC)CC)C=C2)c2ccccc2)cc1,/,.,.,.,.,52.3
O=C(NCc1cccnc1)C(=O)NCC1OCCCN1S(=O)(=O)c1ccc(F)cc1 (stereo unspecified),.,.,.,.,.,.
